HP1b chromo inh – HTS for Inhibitors of HP1-beta Chromodomain Interactions with Methylated Histone Tails | Chromobox protein homolog 1 (Homo sapiens), P83916 | AlphaScreen HP1-beta / biotin-H3K9me3 peptide binding | Potency, µM (top dose mostly 114 µM), without a hit: at the highest dose activity change, negative = inhibition, actives largely listed as inhibitors | 390,000 tested, 0.56% active | AID 540317, 2011; note: nearly all actives have a fitted effect of over 70% in size
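AlphaScreen: HP1-beta (50 nM) preformed 30 min with biotin-H3(1-18)K9me3 peptide (50 nM) in PBS pH 7.4, 0.01% Tween-20. Compound added for 30 min at RT, then streptavidin donor/nickel chelate acceptor beads (10 ug/mL) for 30 min.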
JMJD2A Tudor inh – qHTS Assay for Inhibitors of JMJD2A-Tudor Domain. AlphaScreen JMJD2A-Tudor / H3K4me3 peptide binding. Potency, µM (top dose mostly 114 µM), for inactives: at the highest dose activity change, negative = inhibition, hits mostly inhibitors. 390,000 tested, 4.4% active; note: % is set by controls: 0 for no effect and ±100 for the full control effect; nearly all actives have a fitted effect of over 50% in size
BAZ2B block – qHTS Assay for Inhibitors of BAZ2B. AlphaScreen BAZ2B-H3K14Ac peptide displacement. Bromodomain adjacent to zinc finger domain protein 2B (Homo sapiens), Q9UIF8. AID 504333, 2011. 360,000 tested, 4.4% active. Potency, µM (series often up to 114 µM), for inactives: at the top dose activity change, negative = inhibition, most hits filed as inhibitors; note: % is set by controls: 0 for no effect and ±100 for the full control effect; nearly all actives have a fitted effect of over 60% in size
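In this displacement format the biotinylated H3(5-23) peptide acetylated at Lys14 serves as ligand at 50 nM, with BAZ2B at 50 nM in PBS pH 7.4 containing 0.01% Tween-20. Donor and acceptor beads are 10 ug/mL final.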
G9a block – qHTS Assay for Inhibitors of Histone Lysine Methyltransferase G9a; AID 504332, 2011; 350,000 tested, 8.8% active; Potency, µM (titrated, usually from 102 µM), for the others: top-dose activity, negative = inhibition, actives largely listed as inhibitors; G9a H3K9 monomethylation, AlphaScreen, 2 h; note: % is set by controls: 0 for no effect and ±100 for the full control effect; nearly all actives have a fitted effect of over 75% in size
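Readings reflect AlphaScreen signal from monomethyl-H3K9 antibody detection. HMT at 20 nM; substrate b-H3K9 500 nM; cofactor SAM 20 uM; 2 h RT reaction; compounds tested as titrations in qHTS with 15 min preincubation.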
PLK1 PBD inh – qHTS for Inhibitors of PLK1-PDB (polo-like kinase 1 - polo-box domain): Primary Screen; Serine/threonine-protein kinase PLK1 (Homo sapiens), P53350; Plk1 PBD binding of FITC phosphopeptide, fluorescence polarization; Potency, µM, without a hit: max response, negative = inhibition, usual class: inhibitors; 360,000 tested, 2.8% active; AID 720504, 2013; note: series mostly up to about 57 µM; % is set by controls: 0 for no effect and ±100 for the full control effect; nearly all actives have a fitted effect of over 65% in size
Target sequence (P53350 whole entry, looked up, the tested form may be a part): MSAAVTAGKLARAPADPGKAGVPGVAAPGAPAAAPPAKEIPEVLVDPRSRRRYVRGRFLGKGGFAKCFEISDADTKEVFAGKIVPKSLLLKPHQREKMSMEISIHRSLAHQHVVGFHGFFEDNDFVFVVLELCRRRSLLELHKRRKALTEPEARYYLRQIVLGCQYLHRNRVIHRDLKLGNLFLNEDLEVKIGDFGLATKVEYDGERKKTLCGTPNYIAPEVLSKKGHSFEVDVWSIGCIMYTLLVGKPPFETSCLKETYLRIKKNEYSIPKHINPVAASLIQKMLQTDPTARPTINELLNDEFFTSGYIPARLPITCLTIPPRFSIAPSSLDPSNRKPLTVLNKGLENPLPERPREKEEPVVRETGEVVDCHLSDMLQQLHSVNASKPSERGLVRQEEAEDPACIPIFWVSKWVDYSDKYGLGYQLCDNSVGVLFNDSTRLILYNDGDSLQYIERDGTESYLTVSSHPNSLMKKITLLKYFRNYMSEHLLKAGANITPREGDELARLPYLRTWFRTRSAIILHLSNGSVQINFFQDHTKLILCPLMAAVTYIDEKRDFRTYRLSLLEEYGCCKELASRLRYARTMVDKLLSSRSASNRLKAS
VDR inhibitor – Inhibitors of the vitamin D receptor (VDR): qHTS | Vitamin D3 receptor (Homo sapiens), P11473 | VDR-SRC2-3 peptide fluorescence polarization, 2 h | Potency, µM, without a hit: max response, negative = inhibition, hits mostly inhibitors | 400,000 tested, 0.93% active | AID 504847, 2011; note: % is set by controls: 0 for no effect and ±100 for the full control effect
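FP read-out; VDR + SRC2-3 coactivator peptide; 23 nl compound by pintool; 2 h RT incubation; reagents held at 4 deg C, protected from light.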
* marks the source's active call; other numbers are inactive results; ? = inconclusive; nt = not tested or not shown; [ ] = another dose, or the depositor's remark. Compounds with a hit are over-represented: about 11% of the library has one in this group of screens. Calls come from the whole dose curve; as a rule, active = well fitted curve in the direction sought with a large enough effect; inconclusive = small, poorly fitted or top-dose-only effect, or another doubt; inactive = no such curve, though single readings can be large; an effect the other way counts as inactive or inconclusive. Potency is the fitted concentration of half-maximal effect.

SMILES	HP1b chromo inh	JMJD2A Tudor inh	BAZ2B block	G9a block	PLK1 PBD inh	VDR inhibitor
Cc1cccc(CN2C(=O)N/C(=C/c3ccc(C)s3)C2=O)c1	48%	3%	5%	1%[12.7 µM]	23%	-14%
O=C(COC(=O)c1cc(Cl)ccc1O)NCC1CCCO1 (stereo not drawn)	37%	-10%	11%	-30%	1%	-10%
COC(=O)c1cc(=O)c2c(C)nc(C(Cl)(Cl)Cl)nc2[nH]1	21%	-17%	?	5%	-7%	-1%
CC(NC(=O)CN(C)S(=O)(=O)c1cccc2nsnc12)c1ccccc1 (stereo not drawn)	44%	-14%	-4%	1%	-1%	-14%
CCN(CC)Cc1ccc(Nc2ccnc3cc(Cl)ccc23)cc1O	nt	nt	nt	-33%[2.33 µM]	nt	-7%
CCc1nnc(NC(=O)c2ccc(S(=O)(=O)N3CCCC(C)C3)cc2)s1 (stereo not drawn)	59%	-10%	-22%	-4%	2%	-14%
CCC(C)NC(=O)Cn1c(=O)n(CCCCCC(=O)NCc2ccccc2Cl)c(=O)c2sccc21 (stereo not drawn)	17%	-3%	-21%	-5%[59 µM]	nt	16%
COc1cc(CNCc2ccccn2)ccc1OCc1ccccc1Cl	-2%	45µM*	?	?	0%	8%
O=C(Nc1ccccc1Br)C(Cc1ccccc1)NS(=O)(=O)c1cccc2nsnc12 (stereo not drawn)	23%	-29%	nt	-44%[59 µM]	nt	?
O=C(Nc1ccc(Cl)cc1)c1ccc2oc(=O)n(Cc3ccccc3)c2c1	34%	9%	-16%	37%[59 µM]	nt	16%
CC1Cc2ccccc2N1CC(=O)Nc1ccc(N2CCOCC2)cc1 (stereo not drawn)	-9%	?	?	?	-9%	-13%
COc1ccc(NC(=O)CC2C(=O)N(c3cccc(OC)c3)C(=O)N2CCc2cccs2)cc1 (stereo not drawn)	30%	-14%	-13%	3%[59 µM]	nt	-17%
CCOc1cc(/C=N/NC(=O)C(=O)NC2CC2)cc(Br)c1O	-3%	-1%	-2%	8.9µM*	-3%	1%
NC(=O)[C@@H]1CCCNc2c(I)cc([N+](=O)[O-])cc2C(=O)N[C@@H](CO)C(=O)N[C@@H](Cc2ccc(O)cc2)C(=O)N1	19%	-26%	-35%	45µM*	-6%	-4%
O=C1NC(=O)c2cc(Nc3ccc(F)cc3)c(Nc3ccc(F)cc3)cc21	nt	nt	nt	14µM*	nt	8%
CCC(CO)Oc1cc(NCc2ccccc2F)c2ncn(C(C)C)c2c1 (stereo not drawn)	-3%	?	?	18%[2.33 µM]	-8%	-20%
CCC1C(=O)CC2CCN3C(=O)CCC1C23 (stereo not drawn)	18%	2%	nt	nt	nt	-21%
COc1ccccc1CN1CC(C(=O)N(C)CCc2ccccn2)CCC1=O (stereo not drawn)	nt	nt	nt	nt	-1%	nt
CC(=O)Nc1ccc(SCC(=O)NC(=O)c2ccccc2Br)cc1	40%	-1%	-5%	?	30µM*	-22%
C=C[C@@H](C1=CC(=O)C(OC)=C(OC)C1=O)c1ccccc1	nt	nt	nt	nt	nt	4µM*
CC(C)Sc1nc2[nH]ncc2c(=O)[nH]1	32%	-2%	-29%	35µM*	-10%	10%
Oc1ccc(Br)cc1Cn1nnc2ccccc21	40%	5%	-4%	37%	6%	-9%
CC1=C/C(=C/N(C)c2ccccc2)C(=O)S1	?	?	?	?	27µM*	?
COC(=O)Nc1ccc2c(c1)Nc1ccccc1CC2	-1%	?	?	-12%[0.501 µM]	-5%	-16%
CCOc1ccc(-c2nc(S(=O)(=O)c3ccccc3)c(NC)o2)cc1	30%	-3%	1%	53%	3%	6%
SMILES	HP1b chromo inh	JMJD2A Tudor inh	BAZ2B block	G9a block	PLK1 PBD inh	VDR inhibitor
C#CCN1C=CC(=O)[C@@H](OC(=O)Nc2ccc(C)cc2)[C@H]1c1ccccc1Br	15%	-32%	nt	nt	-19%	-12%
O=S1(=O)CC=C(CSC(=S)NC2CCS(=O)(=O)C2)C1 (stereo not drawn)	60%	-1%	-11%	45µM*	?	-13%
CN(C)CCOc1nc(-c2ccccc2)nc2c1oc1ccccc12	-18%	?	-13%	?	0%	-11%
c1ccc(Nc2nc(N3CCCCC3)nc(N3CCCCC3)n2)cc1	12%	-17%[11.4 µM]	6%	16%	21µM*	-14%
CSCCC(NC(N)=O)C(=O)Nc1ccc(F)c(Cl)c1 (stereo not drawn)	35%	-10%	-2%	2%[59 µM]	5%	7%
COc1ccc(-c2nnc(SCC(=O)NCCc3ccccc3)nc2-c2ccc(OC)cc2)cc1	54%	-8%	-12%	4%[59 µM]	nt	3%
S=C(NCCc1ccc(Cl)cc1)NCc1ccco1	-14%	-32%	-35%	50µM*	-20%	-5%
O=C(Cc1ccc(F)cc1)Nc1cccc(-c2cn3c(n2)SCC3)c1	-18%	-21%	?	10µM*	-14%	-9%
C/C(=N\NC(=O)C(=O)N/N=C(\C)c1cccc(O)c1)c1cccc(O)c1	87%	-30%[57.1 µM]	?	?	-16%	-22%
CC1=C(C(=O)OC(C)C)C(c2ccc(Cl)cc2)n2c(s/c(=C\c3ccc(OCC(=O)O)cc3)c2=O)=N1 (stereo not drawn)	?	?	45µM*	?	-21%	?
CCN1C(=O)[C@H]2[C@H]3CN=C(SCC4CC4)N3[C@@](Cc3ccccc3)(C(=O)OC)[C@H]2C1=O	9%	89µM*	nt	nt	-18%	0%
O=S(=O)(c1cccs1)N1CN(Cc2ccc(Cl)cc2)c2nc3ccccc3nc21	52%	3%	-2%	55%[59 µM]	-1%	-4%
O=C1OC(/C(=C\Nc2cc(Cl)ccc2O)[N+](=O)[O-])c2ccccc21 (stereo not drawn)	?	?	45µM*	10µM*	-19%	-4%
CC(=O)Oc1cc2c3c(c1)/C(=C1/SC(=S)NC1=O)C(=O)N3C(C)(C)C=C2C	?	11µM*	7.9µM*	8.9µM*	27µM*	?
CCOC(=O)c1c(N)n(-c2ccc(N)cc2)c2nc3ccccc3nc12	3%	-31%	-6%	-7%	27µM*	-24%
Oc1ccc(C(c2nnnn2C2CCCCC2)N2CCOCC2)cc1 (stereo not drawn)	23%	-21%	?	22µM*	-3%	-8%
CCc1cccc(N2C(=O)CS(=O)(=O)C23C(=O)N(Cc2ccccc2)c2ccc(C)cc23)c1 (stereo not drawn)	30%	-22%	0%[57.1 µM]	-23%[59 µM]	nt	1%
Cc1ccc(C(CC(=O)Nc2ccc(F)c(Cl)c2)N2Cc3ccccc3C2=O)cc1 (stereo not drawn)	36%	6%	-1%	7%[59 µM]	nt	4%
